# The sample as a whole holds a higher share of hits than the screen did.
# BL2 CD40 inh – inhibitors of CD40-induced NF-kB signaling, primary screen, BL2 cells, luciferase reporter, single point; CD40L-induced, 4 h; inhibition, % at 10 µM; actives 0.94% (n = 83,000);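 active = mean inhibition of at least 50% with a set share of replicates also reaching that level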;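 also: 0% = neutral control wells and 100% = IKK inhibitor VII at 50 µM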
# The depositor's hits bear a star; [ ] = remark or other dose.
SMILES,BL2 CD40 inh
Cc1noc(C)c1NC(=O)N(C)C[C@@H]1OCCCC[C@@H](C)Oc2ccc(NC(=O)Nc3ccc(C(F)(F)F)cc3)cc2C(=O)N([C@H](C)CO)C[C@@H]1C,-9.5[25 µM]
O=C(Nc1nccs1)C1CC(=O)N(c2ccc(F)cc2)C1 (stereo not given),1.5
O=C(Nc1nc2ccc(F)cc2s1)C1CC(=O)N(c2ccc3c(c2)OCCO3)C1 (stereo not given),27.6
CCN(CC(=O)Nc1c(F)cccc1F)C(=O)/C=C/c1ccc(C)o1,84.0*
COc1ccccc1-c1ccc(C2[C@H]3CNC[C@@H]2N3S(=O)(=O)c2ccccc2OC)cc1 (stereo not given in full),-15.5
COCC(=O)N1[C@H](C#N)[C@@H](c2ccccc2-c2ccc(C)cc2)[C@@H]1CO,-8.1[25 µM]
O=C(Nc1ccccc1F)N[C@@H]1CC[C@@H](CCNC(=O)C2CCCC2)O[C@@H]1CO,1.1
CCCNC(=O)N1[C@H](C#N)[C@H](c2ccc(-c3cccnc3)cc2)[C@@H]1CO,13.5
C/C=C/c1cnc2c(c1)C(=O)N([C@@H](C)CO)C[C@H](C)[C@@H](CN(C)C(=O)C1CCOCC1)O2,-7.0[25 µM]
C[C@H](CO)N1C[C@H](C)[C@@H](CN(C)Cc2ccc(C(F)(F)F)cc2)Oc2ccc(NS(=O)(=O)c3ccc(Cl)cc3)cc2CC1=O,52.3*
CO[C@H](CN(C)C(=O)Nc1ccc(Cl)cc1)[C@@H](C)CN(Cc1ccccc1Cl)[C@H](C)CO,-8.8[25 µM]
CC(C)NC(=O)N(C)C[C@H]1OCc2ccccc2-c2ccccc2C(=O)N([C@@H](C)CO)C[C@@H]1C,8.8
CCOc1ccc(/C=C/C(=O)N(CC)CC(=O)Nc2c(F)cccc2F)cc1OC,4.6
CC(=O)N(C)C[C@@H]1Oc2c(cccc2N(C)C)C(=O)N(C)C[C@H]1C,-10.9
C[C@H](CO)N1C[C@H](C)[C@H](CN(C)Cc2ccccc2C(F)(F)F)OCc2ccccc2-c2ccccc2C1=O,44.7[25 µM]
CCOC(=O)c1c(C)nc(C)c(C(=O)OCC)c1-c1cccc([N+](=O)[O-])c1,-2.7
OC(CCCN1CCC(O)(c2ccc(Cl)cc2)CC1)c1ccc(F)cc1 (stereo not given),17.8
Cc1noc(C)c1NC(=O)Nc1ccc2c(c1)C(=O)N(C)[C@H]1CC[C@@H](CC(=O)N[C@@H]3CCN(Cc4ccccc4)C3)O[C@H]1CO2,-9.5[25 µM]
COc1ccccc1NC(=O)c1ccccc1NC(=O)c1ccccn1,0.9
C[C@@H]1CN([C@H](C)CO)C(=O)Cc2cc(NS(=O)(=O)c3ccccc3)ccc2O[C@H]1CN(C)Cc1ccc(Cl)c(Cl)c1,42.2
COCC#Cc1ccc([C@H]2[C@H](CO)N3C(=O)CN(C(=O)C4CCCCC4)C[C@@H]23)cc1,1.2[25 µM]
COC(=O)c1ccccc1-c1c2ccc(=N)cc-2oc2cc(N)ccc12,49.3*
C[C@H]1CN([C@@H](C)CO)C(=O)c2ccccc2-c2ccccc2CO[C@@H]1CN(C)Cc1ccccc1C(F)(F)F,66.3*[25 µM]
C[C@@H]1CN([C@H](C)CO)C(=O)CCCn2cc(nn2)CO[C@@H]1CN(C)C(=O)Nc1cccc(C(F)(F)F)c1,12.4[25 µM]
CC(C)CCC(CCNCc1ccccn1)c1ccc2c(c1)OCO2 (stereo not given),15.1
SMILES,BL2 CD40 inh
O=C(C[C@H]1C[C@@H]2c3cc(NC(=O)C4CCOCC4)ccc3O[C@@H]2[C@H](CO)O1)NCC(F)(F)F,-4.0[25 µM]
CS(=O)(=O)Nc1ccc2c(c1)[C@@H]1C[C@H](CC(=O)NCc3ccncc3)O[C@H](CO)[C@@H]1O2,4.2[25 µM]
O=C(C[C@@H]1CC[C@H]2[C@@H](COC[C@H](O)CN2C(=O)Cc2ccccc2)O1)NC1Cc2ccccc2C1,-5.6[25 µM]
O=C(O)CCC(=O)c1ccc2c(c1)OCCO2,-12.7
CCC(=O)N1[C@@H](CO)[C@@H](c2ccccc2)C12CN(C(=O)Nc1ccccc1F)C2,11.8[25 µM]
COc1ccc(NC(=O)Nc2ccc3c(c2)C(=O)N([C@H](C)CO)C[C@H](C)[C@H](CN(C)Cc2ccc(C(F)(F)F)cc2)OCCCC[C@@H](C)O3)cc1,-1.9
CCCN1[C@@H]2c3ccc(-c4ccccc4)c(=O)n3C[C@@H]2[C@@H](CO)[C@@H]1C(=O)N1CCOCC1,2.6[25 µM]
COc1cc2c(cc1OC)CN(CC(=O)NC(=O)NC(C)(C)C)CC2,-0.1
CCCN(CC(=O)Nc1ccccc1OC)C(=O)c1ccccn1,-1.9
CC(=O)Nc1ccc2c(c1)Cc1cc(N3C(=O)C=CC3=O)ccc1-2,97.0*
O=C(C[C@@H]1CC[C@H]2[C@@H](COC[C@H](O)CN2Cc2cc(F)ccc2F)O1)NCc1ccc(Oc2ccccc2)cc1,35.9[25 µM]
O=C(c1ccccn1)N1C[C@H]2[C@@H](c3ccccc31)[C@H](CO)N2C(=O)Nc1ccccc1Cl,4.7[25 µM]
C[C@@H]1CN([C@H](C)CO)C(=O)Cc2cc(NS(=O)(=O)c3ccc(F)cc3)ccc2O[C@H]1CN(C)Cc1ccncc1,5.2[25 µM]
COc1ccc(S(=O)(=O)Nc2ccc3c(c2)C(=O)N([C@@H](C)CO)C[C@@H](C)[C@@H](CN(C)Cc2ccc(C(F)(F)F)cc2)OCCCC[C@@H](C)O3)cc1,56.8*[25 µM]
N=c1cc(C2(O)CCCCC2)n2c(nc3ccccc32)s1,65.8*
COCC#Cc1ccc([C@H]2[C@H](CO)N3C(=O)CN(C(=O)C4CCCC4)C[C@@H]23)cc1,-1.2
C[C@@H]1CCCCO[C@@H](CN(C)CC2CCCCC2)[C@H](C)CN([C@@H](C)CO)C(=O)c2cc(NC(=O)Nc3ccc(C(F)(F)F)cc3)ccc2O1,17.7
Cc1noc(C)c1S(=O)(=O)N(C)C[C@H]1OCCCC[C@@H](C)Oc2ccc(NC(=O)CCC(F)(F)F)cc2C(=O)N([C@@H](C)CO)C[C@@H]1C,11.5[25 µM]
OC(CN1CCCCC1)c1ccc(Br)cc1 (stereo not given),1.9
CO[C@H]1CC[C@H]2CCN(C)C(=O)[C@H](C)N(C)C(=O)c3cccc(C#N)c3OC[C@H]1O2,-8.1[25 µM]
CC=Cc1ccc2n(c1=O)C[C@@H]1[C@@H](CO)[C@H](C(=O)NCCc3ccncc3)N(CCC(F)(F)F)[C@H]21 (mixture of isomers),-8.7[25 µM]
O=C(C1CCOCC1)N1CC(=O)N2[C@H](C1)[C@H](c1ccc(C#CCc3ccccc3)cc1)[C@@H]2CO,75.0*[25 µM]
COc1ccc(C#Cc2ccc3c(c2)[C@H]2[C@H](CCN2S(=O)(=O)C2=NC(C)C=N2)[C@@H](CO)N3C)cc1 (stereo not given in full),1.1[25 µM]
CCCNC(=O)[C@@H]1[C@@H](CO)[C@@H]2Cn3c(ccc(C4=CCCC4)c3=O)[C@H]1N2C(=O)CC1CC1,6.0[25 µM]
O=C1C=CC(=O)c2c(O)c(N3CCN(CCOCCO)CC3)c(Br)c(O)c21,85.4*
SMILES,BL2 CD40 inh
CN(C)c1ccc2c(c1)[C@H]1C[C@H](CC(=O)O)O[C@@H](CO)[C@H]1O2,2.3[25 µM]
C[C@H](CO)N1C[C@H](C)[C@@H](CN(C)Cc2ccc(Oc3ccccc3)cc2)OCc2ccccc2-c2ccccc2C1=O,69.3*[25 µM]
C[C@@H]1CCCCO[C@H](CN(C)S(=O)(=O)c2ccc(F)cc2)[C@H](C)CN([C@H](C)CO)C(=O)c2cc(NS(C)(=O)=O)ccc2O1,-4.9
C[C@@H]1CN([C@H](C)CO)C(=O)c2cc(-c3cccnc3)cnc2O[C@@H]1CN(C)C(=O)Nc1ccccc1,9.3[25 µM]
C[C@@H]1CN([C@H](C)CO)C(=O)c2cc(NC(=O)Nc3cccc4ccccc34)ccc2O[C@@H](C)CCCCO[C@@H]1CN(C)Cc1ccc(C(F)(F)F)cc1,32.2[25 µM]
CC(=O)NCc1nnc2c3ccccc3c(-c3ccccc3)nn12,15.6
Cc1noc(C)c1S(=O)(=O)N(C)C[C@H]1OCc2ccccc2-c2ccccc2C(=O)N([C@@H](C)CO)C[C@H]1C,-12.0[25 µM]
COc1cccc(NC(=O)/C=C/c2ccc(Cl)cc2)c1,16.3[25 µM]
Cc1nonc1C(=O)N/N=C/c1ccc([N+](=O)[O-])o1,-5.6
c1ccc(-c2noc(-c3ccc4ccccc4c3)n2)nc1,105.0*
CN(CC(=O)Nc1ccccc1Cl)C(=O)COC(=O)c1cccs1,13.1
N#Cc1cccc(-c2ccc([C@@H]3[C@@H](CO)N4CCCCN(C(=O)Nc5cccc(F)c5)C[C@@H]34)cc2)c1,27.7[25 µM]
Oc1[nH]c2ccccc2c1N=Nc1ccccc1,-73.3
COc1ccccc1C#Cc1ccc([C@@H]2[C@@H](CO)N3CCCCN(CCC(F)(F)F)C[C@@H]23)cc1,-2.9[25 µM]

# Compound activity as filed in PubChem.
